Experimental findings from article PMC7862700, “An all-to-all approach to the identification of sequence-specific readers for epigenetic DNA modifications on cytosine” are described below.

Common to all, as to test: DAPPL (digital affinity profiling via proximity ligation, sequencing); 10 mM Tris-HCl pH 7.5, 50 mM NaCl, 1 mM DTT, 4% glycerol, room temperature, 30 min; GST-TFs on glutathione beads, 16-mer random dsDNA library, 0.1% formaldehyde crosslink after washing; high values mean tight binding
Holding throughout (details): protein: recombinant; tags: N-terminal GST; dsDNA, one strand shown

In assay [1] the target is T1, ETV2 (Homo sapiens, UniProt O00321 1-342).
T1 sequence: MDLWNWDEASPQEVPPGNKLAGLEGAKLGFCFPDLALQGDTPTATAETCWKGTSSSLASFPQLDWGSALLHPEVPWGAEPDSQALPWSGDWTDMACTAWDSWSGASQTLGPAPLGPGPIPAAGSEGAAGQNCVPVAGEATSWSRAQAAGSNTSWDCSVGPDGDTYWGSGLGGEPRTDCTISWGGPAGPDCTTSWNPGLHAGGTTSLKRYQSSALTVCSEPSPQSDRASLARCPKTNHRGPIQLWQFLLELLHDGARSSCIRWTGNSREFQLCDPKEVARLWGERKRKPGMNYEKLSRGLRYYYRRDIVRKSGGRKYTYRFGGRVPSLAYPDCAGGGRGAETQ
The method, boiled down: (§1)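 The binding signal reported is, for every hexamer, its read frequency for a factor over its read frequency for the tag-only sample. Reads came from pools of yeast-expressed, GST-fused human transcription factors on glutathione beads, barcoded with DNA and mixed with that sample, which were incubated with 200 nmole of a random double-stranded 16-mer DNA library in Tris/NaCl/DTT/glycerol buffer at room temperature for 30 min. After washing, the pools were crosslinked with 0.1% formaldehyde, proximity-ligated with BsaI/T4 ligase for 1 h at 37 °C, PCR-amplified and sequenced on an Illumina NextSeq500.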

Assay [2] addresses T2, ELF3 (Homo sapiens, UniProt P78545 1-371).
T2 sequence: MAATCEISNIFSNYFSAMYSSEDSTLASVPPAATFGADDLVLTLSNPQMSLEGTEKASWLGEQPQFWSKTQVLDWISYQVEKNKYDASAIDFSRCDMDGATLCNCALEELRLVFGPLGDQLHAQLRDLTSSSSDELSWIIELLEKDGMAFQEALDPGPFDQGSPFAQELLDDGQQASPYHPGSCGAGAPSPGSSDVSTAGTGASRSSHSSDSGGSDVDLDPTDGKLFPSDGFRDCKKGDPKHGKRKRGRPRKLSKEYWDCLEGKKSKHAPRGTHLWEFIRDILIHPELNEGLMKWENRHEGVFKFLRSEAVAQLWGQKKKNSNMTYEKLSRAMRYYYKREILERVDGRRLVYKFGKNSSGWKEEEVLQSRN
The method, boiled down:
as §1

The target in assay [3] is ETV1 (Homo sapiens, UniProt P50549 1-477). The method, boiled down:
as §1

Assay [4] concerns the target T3, ERF (Homo sapiens, UniProt P50548 1-548).
T3 sequence: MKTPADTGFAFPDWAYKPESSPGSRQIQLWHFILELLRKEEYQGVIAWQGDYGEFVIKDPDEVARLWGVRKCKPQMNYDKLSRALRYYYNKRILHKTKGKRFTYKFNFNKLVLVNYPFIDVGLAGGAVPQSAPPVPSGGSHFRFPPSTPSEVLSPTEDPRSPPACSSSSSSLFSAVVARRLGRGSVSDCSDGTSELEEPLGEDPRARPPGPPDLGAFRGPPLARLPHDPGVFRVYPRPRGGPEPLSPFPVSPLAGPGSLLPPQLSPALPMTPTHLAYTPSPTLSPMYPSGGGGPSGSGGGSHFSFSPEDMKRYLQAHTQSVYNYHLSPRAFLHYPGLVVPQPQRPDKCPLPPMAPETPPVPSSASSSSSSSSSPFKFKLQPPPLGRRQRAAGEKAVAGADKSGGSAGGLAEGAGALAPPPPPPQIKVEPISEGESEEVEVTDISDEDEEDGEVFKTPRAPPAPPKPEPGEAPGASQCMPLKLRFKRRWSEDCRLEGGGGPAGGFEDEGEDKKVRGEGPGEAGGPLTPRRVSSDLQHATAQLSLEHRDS
In a few lines:
as §1

Assay [5] addresses T4, ETV3L (Homo sapiens, UniProt Q6ZN32 1-361).
T4 sequence: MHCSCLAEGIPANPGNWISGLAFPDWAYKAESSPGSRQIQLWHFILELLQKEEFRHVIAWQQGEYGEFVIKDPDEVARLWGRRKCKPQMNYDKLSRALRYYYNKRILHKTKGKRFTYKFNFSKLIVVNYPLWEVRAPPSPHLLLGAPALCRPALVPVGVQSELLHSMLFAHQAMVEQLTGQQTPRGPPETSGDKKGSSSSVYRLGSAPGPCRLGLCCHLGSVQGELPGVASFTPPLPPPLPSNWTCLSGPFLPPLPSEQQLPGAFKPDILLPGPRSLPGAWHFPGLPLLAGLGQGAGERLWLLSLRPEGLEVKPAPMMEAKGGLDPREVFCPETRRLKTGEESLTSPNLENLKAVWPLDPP
In a few lines:
as §1

In assay [6] the target is T5, ETS2 (Homo sapiens, UniProt P15036 1-469).
T5 sequence: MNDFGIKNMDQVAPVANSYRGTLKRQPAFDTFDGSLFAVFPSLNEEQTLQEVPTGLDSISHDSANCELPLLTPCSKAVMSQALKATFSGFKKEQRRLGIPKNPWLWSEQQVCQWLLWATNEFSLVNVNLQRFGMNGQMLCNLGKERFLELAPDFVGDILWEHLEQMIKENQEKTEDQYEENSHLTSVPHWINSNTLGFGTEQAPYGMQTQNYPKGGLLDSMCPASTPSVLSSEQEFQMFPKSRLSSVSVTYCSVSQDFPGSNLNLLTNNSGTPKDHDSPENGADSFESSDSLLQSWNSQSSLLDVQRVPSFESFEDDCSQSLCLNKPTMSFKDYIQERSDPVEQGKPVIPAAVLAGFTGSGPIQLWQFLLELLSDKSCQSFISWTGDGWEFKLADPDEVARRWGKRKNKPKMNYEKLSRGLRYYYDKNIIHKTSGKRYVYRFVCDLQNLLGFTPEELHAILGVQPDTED
In a few lines:
as §1

Assay [7] deals with T6, SPDEF (Homo sapiens, UniProt O95238 1-335).
T6 sequence: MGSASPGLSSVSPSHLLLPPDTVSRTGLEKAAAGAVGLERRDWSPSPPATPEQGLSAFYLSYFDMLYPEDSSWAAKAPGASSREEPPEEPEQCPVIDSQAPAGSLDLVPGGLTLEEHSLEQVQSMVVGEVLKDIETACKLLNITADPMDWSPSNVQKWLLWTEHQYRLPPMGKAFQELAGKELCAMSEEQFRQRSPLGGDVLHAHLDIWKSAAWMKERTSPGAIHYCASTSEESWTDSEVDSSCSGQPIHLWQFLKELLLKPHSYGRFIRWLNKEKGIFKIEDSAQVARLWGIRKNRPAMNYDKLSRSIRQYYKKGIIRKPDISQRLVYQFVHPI
The method, boiled down: as §1

The target in assay [8] is T7, ETV7 (Homo sapiens, UniProt Q9Y603 1-341).
T7 sequence: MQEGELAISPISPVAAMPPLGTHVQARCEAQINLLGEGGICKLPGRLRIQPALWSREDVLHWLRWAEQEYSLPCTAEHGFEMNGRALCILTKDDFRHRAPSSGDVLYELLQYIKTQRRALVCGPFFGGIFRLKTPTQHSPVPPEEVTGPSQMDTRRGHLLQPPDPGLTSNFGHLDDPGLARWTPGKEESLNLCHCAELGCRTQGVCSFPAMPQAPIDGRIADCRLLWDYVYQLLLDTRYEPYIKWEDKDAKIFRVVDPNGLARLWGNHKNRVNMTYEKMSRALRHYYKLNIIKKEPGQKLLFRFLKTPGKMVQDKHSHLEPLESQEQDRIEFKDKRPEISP
The method, boiled down: as §1

The target of assay [9] is T8, ETV3 (Homo sapiens, UniProt P41162-2 1-143).
T8 sequence: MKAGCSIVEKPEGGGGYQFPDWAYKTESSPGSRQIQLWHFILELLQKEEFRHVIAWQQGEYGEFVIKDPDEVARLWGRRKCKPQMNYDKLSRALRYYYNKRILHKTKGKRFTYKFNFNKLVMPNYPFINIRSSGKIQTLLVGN
The method, boiled down: as §1

Assay [10] deals with ETV6 (Homo sapiens, UniProt P41212 1-452). In a few lines: as §1
Sequence of ETV6 (P41212 whole entry): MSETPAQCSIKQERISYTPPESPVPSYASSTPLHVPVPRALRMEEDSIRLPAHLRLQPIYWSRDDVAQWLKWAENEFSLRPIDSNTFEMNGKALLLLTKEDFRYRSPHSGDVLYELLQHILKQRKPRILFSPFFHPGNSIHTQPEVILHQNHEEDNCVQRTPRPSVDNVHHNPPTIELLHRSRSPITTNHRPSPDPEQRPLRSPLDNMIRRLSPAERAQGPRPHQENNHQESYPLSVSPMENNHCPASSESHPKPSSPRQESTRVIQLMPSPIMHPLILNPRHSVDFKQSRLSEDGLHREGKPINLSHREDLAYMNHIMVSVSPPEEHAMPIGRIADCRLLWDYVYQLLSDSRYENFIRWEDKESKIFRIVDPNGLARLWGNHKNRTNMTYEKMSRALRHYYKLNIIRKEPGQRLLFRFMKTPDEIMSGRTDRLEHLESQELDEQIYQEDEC

Sequence of ETV1 (P50549 whole entry): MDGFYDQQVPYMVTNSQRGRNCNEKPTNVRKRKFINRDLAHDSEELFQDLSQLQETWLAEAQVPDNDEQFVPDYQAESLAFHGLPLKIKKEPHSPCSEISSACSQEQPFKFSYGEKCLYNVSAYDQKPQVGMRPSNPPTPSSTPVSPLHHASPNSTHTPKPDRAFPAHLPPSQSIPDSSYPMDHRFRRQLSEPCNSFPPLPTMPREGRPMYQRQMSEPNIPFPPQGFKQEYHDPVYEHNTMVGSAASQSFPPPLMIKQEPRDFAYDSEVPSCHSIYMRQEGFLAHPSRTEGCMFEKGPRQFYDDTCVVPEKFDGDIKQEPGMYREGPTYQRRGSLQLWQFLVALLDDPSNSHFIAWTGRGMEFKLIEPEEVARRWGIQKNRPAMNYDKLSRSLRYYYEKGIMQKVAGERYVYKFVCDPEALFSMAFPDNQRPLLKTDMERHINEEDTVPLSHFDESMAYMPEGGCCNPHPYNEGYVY

Consider GGTAAA, for which the binding signal in [1] is 1.03 fold enrichment (6-mer frequency, TF over GST control); in assay [2], 1.13 fold enrichment (6-mer frequency, TF over GST control); in [3] it was 1.08 fold enrichment (6-mer frequency, TF over GST control); in assay [4], 1.01 fold enrichment (6-mer frequency, TF over GST control); in [5] it was 1 fold enrichment (6-mer frequency, TF over GST control); in assay [6], 1.1 fold enrichment (6-mer frequency, TF over GST control). Also, the binding signal in [7] is 1.02 fold enrichment (6-mer frequency, TF over GST control); in assay [8] it was 1.12 fold enrichment (6-mer frequency, TF over GST control); in assay [9], 1.06 fold enrichment (6-mer frequency, TF over GST control); in [10], 1.07 fold enrichment (6-mer frequency, TF over GST control).
